The values below come from PubChem BioAssay AID588413 (Sanford-Burnham Center for Chemical Genomics, 2011).

Structures are written as SMILES. The whole screen tested about 340,000 compounds, of which about 2,500 (0.74%) were called active.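 The calls were made as follows: active = inhibition above about 55% (limit read from the data); inactive = the rest.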 The entries come from a sample that favours actives as a whole.

A short description of the experiment: blockers of Gli reporter signaling – luciferase luminescence, Sufu-KO-LIGHT cells, uHTS, primary screen (AID 588413).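 Also: 0% = DMSO-treated cells and 100% = wells with medium but no cells.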 The note with it: Sufu-KO-LIGHT fibroblasts, at 5 µM, stronger effect = higher value.
The term inhibition denotes the change of the read-out against control, counted positive when it falls. In the case of `CC1=CC(=Cc2sc3ccccc3[n+]2C)C=C(C)O1`, the inhibition is 80.9% (active).

`O=C1NC(=O)C(CCc2ccccn2)(Cc2cccc(Cl)c2Cl)C(=O)N1c1ccc(Br)cc1` (stereo not given): the inhibition was 0.16% (inactive).

Turning to `COC(=O)C1=C(c2cc3ccccc3s2)C[C@@H]2CC[C@H]1N2C(=O)NC(C)C`, the inhibition is 9.18% (inactive). Regarding `CC[C@H]1CC2CN3CCc4c([nH]c5ccccc45)C(C(=O)OC)(C2)C13` (stereo not given in full), the inhibition was 8.02% (inactive). As for `O=C(C1CC(=O)N(C2CCCC2)C1)N1CCC2(CC1)OCCO2` (stereo not given), the inhibition was -2.84% (inactive). With `C=CCN(CC=C)C(=O)Nc1ccc(OCC)cc1` the figure was -12.4% (inactive). Take `O=C1C2(Cl)C3(Cl)C4(Cl)C(Cl)(Cl)C5(Cl)C3(Cl)C1(Cl)C5(Cl)C24Cl` (stereo not given): the inhibition was -3.44% (inactive). For the compound `CCCCCCCCCCCCn1ccc(=N)cc1`, the inhibition is 87.5% (active).

As for `CCOc1cccc(=NC2CCCCC2)c2c(C)[nH]c(C)c12`, the inhibition was 79% (active). With `CN(C)CC1Oc2ccccc2OC1(O)c1ccccc1` (stereo not given), the inhibition was -3.73% (inactive). With `COc1cc(-n2c(=S)[nH]c3ccc(C)cc3c2=O)c(Cl)cc1Cl`, the inhibition is -14.6% (inactive). With `N[C@@H](Cc1c[nH]c2ccccc12)c1nnc(SCc2c(F)cccc2Cl)o1`, the inhibition is -1.34% (inactive). As to `COc1ccc(-c2nn(CCC#N)cc2C(=O)Nc2ccc(C(C)=O)cc2)cc1`, the inhibition is -28.4% (inactive).

For the compound `Cc1ccnc(-n2c(C)cc(/C=C3\C(=O)NC(=S)N(C)C3=O)c2C)c1`, the inhibition is 7.71% (inactive). The result for `O=C1/C(=C\c2ccc3c(c2)OCO3)N2CCC1CC2` reads 16.5% (inactive); that for `COC(=O)COc1cc(C)cc2oc(=O)c3c(c12)CCCC3`, -1.17% (inactive); that for `CCOc1ccc(-c2cc(C)[n+](CCN(CC)CC)c(-c3ccc(OCC)cc3)c2)cc1`, 77.8% (active). With `CCOP(=O)(OCC)C(NC(=O)c1ccc(C)cc1)C(Cl)(Cl)Cl` (stereo not given), the inhibition was 2.77% (inactive).

For `CNC(=O)Nc1ccc(C(O)(C(=O)OC)C(F)(F)F)cc1` (stereo not given), the inhibition was 11.8% (inactive). For the compound `Cc1cc(C)c2c(c1)NP(=S)(c1ccccc1)N2` (stereo not given), the inhibition was -6.68% (inactive). For `CC(C)Nc1nc(Cl)nc(NC(C)C)n1`, the inhibition was 1.26% (inactive). The result for `CC(=O)OC1C2(CC3N4C(=O)C5(CO)SSC4(CC31O)C(=O)N5C)OC(C)C(C)(C)C2=O` (stereo not given) reads 85.7% (active); that for `COc1ccc(NC(=O)c2cn(CCC#N)nc2-c2ccc([N+](=O)[O-])cc2)cc1`, 6.35% (inactive); that for `O=C(O)CCn1cc(C=C2C(=O)NC(=S)NC2=O)c(-c2cccc(Br)c2)n1`, -2.59% (inactive). On to `CCN(CC)CCOC(=O)c1cc2cc(COC)ccc2o1`, for which the inhibition was 0.39% (inactive). For the compound `CC1=C2C(=O)C3C(CC=C4CC(OC5OC(O)C(O)C(O)C5CO)CCC43C)C2CCC12OC1CC(C)CNC1C2C` (stereo not given), the inhibition is -0.71% (inactive).

As for `CC(C)CN1CCN(Cc2ccccc2C(F)(F)F)CC1CCO` (stereo not given), the inhibition is 20.7% (inactive). With `CCOP(=O)(OCC)C(NC(=O)c1ccc(OC)cc1)C(Cl)(Cl)Cl` (stereo not given) the figure was -2.69% (inactive). For the compound `CCC(C)(O)C(=O)OC1C(=O)OC2CC3C(C)=CC(=O)C(O)C3(C)C3C4(O)OCC23C1C(C)C4O` (stereo not given), the inhibition is 82% (active). With `Cc1ccccc1NC(=O)COC(=O)c1cc(C)n(C2CC2)c1C`, the inhibition is 0.92% (inactive).
